TWEAK-Fn14 inh: inhibitors of TWEAK-Fn14 signaling, primary screen, luciferase reporter cells, uHTS; AID 1159606, 2016; inhibition, % at 10 µM; hit rate 2% among 360,000; TWEAK-stimulated Fn14 reporter cells, luciferase luminescence, 8 h; in the data active means inhibition above about 50%
EWS-Fli block: EWS/Fli-driven NR0B1 reporter inhibitors, primary screen, A673 cells, NR0B1 luciferase, luminescence, MLPCN library; viability-normalised; AID 651661, 2012; hit rate 0.67% among 350,000; inhibition, % at 12.6 µM;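 active means mean inhibition of at least 50% after viability correction, with every replicate also passing that limit; inconclusive means mean reaches 50% but only one of two replicates passes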;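 further: firefly luciferase signal divided by Alamar Blue viability fluorescence both relative to DMSO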
LGR2 antag: inhibitors of bursicon-induced LGR2 CRE-luciferase signal, primary screen, cell-based, HEK293, CRE-luciferase reporter, bursicon stimulation. Drosophila bursicon receptor LGR2 (rickets). bursicon-stimulated, 4 h. inhibition, % at 9.99 µM. hit rate 0.35% among 380,000;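 active means drop in luminescence signal, shown as inhibition above about 50% in the replicate tests, limit read from the data, passing the limit was not always enough; inconclusive means probably only some replicates passing the limit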;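 further: agonist challenge used bursicon conditioned medium at about half maximal strength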
TROY NFkB inh: inhibitors of TROY-driven NF-kB signaling, primary screen, Q293 LMP1-TROYcd cells, NF-kB luciferase, uHTS. Q293 LMP1-TROYcd NF-kB luciferase reporter, 4 h. inhibition, % at 10 µM. hit rate 0.98% among 360,000;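 active means compounds whose plate-normalised and pattern-corrected inhibition of the luciferase reporter signal at the single screening dose is 50% or more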
CF NFkB inh: inhibitors of PAF-induced NF-kB signaling, primary screen, cell-based, GFP fluorescence, uHTS | KKLEB NF-kB-GFP reporter, GFP fluorescence overnight | AID 588850, 2011 | inhibition, % at 5 µM | hit rate 0.86% among 360,000;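 active means at least 50% inhibition at 5 µM, scaled per plate between neutral and stimulator controls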;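 further: PAF is a Pseudomonas aeruginosa culture filtrate used as stimulus; plate controls were PAF-stimulated DMSO wells for no effect and unstimulated DMSO wells for full effect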
KKLEB tox: cytotoxicity in KKLEB CF airway cells, primary screen, cytotoxicity control for CF NF-kB inhibitor project, cell-based, uHTS, fluorescence assay plates | KKLEB CF airway cells viability, ATPlite luminescence, overnight; stronger effect = lower value; cells stimulated with P. aeruginosa culture filtrate | activity change (cytotoxicity), % at 5 µM | hit rate 0.36% among 360,000 | AID 602141, 2011;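 active means corrected activity change at or below -50% at 5 µM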
The depositor's hits bear a star; ? = inconclusive; / = no result given. This is a sample that favours compounds with a hit; in the whole collection about 2.6% have one here.

SMILES	TWEAK-Fn14 inh	EWS-Fli block	LGR2 antag	TROY NFkB inh	CF NFkB inh	KKLEB tox
CO[C@H]1CN(C)C(=O)c2cc(NC(=O)c3nc4ccccc4s3)ccc2OC[C@@H](C)NC[C@@H]1C	/	54*	-2	/	/	/
CSc1nc(O)c(/C=C2\C=Nc3ccccc32)[nH]1	-10	/	-52	-33	-34	-6
COc1ccc(-c2noc(CCCCC(=O)N3CCN(c4cc(C)ccc4C)CC3)n2)cc1	64*	44	26	44	23	-4
O=C(C[C@H]1CC[C@@H]2[C@H](COC[C@H](O)CN2Cc2nccs2)O1)N1CCC(Cc2ccccc2)CC1	/	-1	19	/	/	/
C[C@@H]1CN([C@H](C)CO)C(=O)c2cc(N(C)C)ccc2O[C@@H](C)CCCCO[C@@H]1CN(C)S(=O)(=O)c1cccs1	/	4	/	/	/	/
CC(=O)Oc1cc(O)c2c(=O)c(OC(C)=O)c(-c3ccc(OC(C)=O)c(OC(C)=O)c3)oc2c1	68*	/	/	28	43	-17
Cc1ccc2nc(Cl)c(/C=N/NC(=O)[C@H]3C[C@@H]3c3ccccc3)cc2c1	-15	6	-21	11	21	-3
C[C@@H]1CN([C@H](C)CO)S(=O)(=O)c2ccc(C#CC3CC3)cc2O[C@@H]1CN(C)C(=O)C1CCCCC1	/	30	32	/	/	/
O=S(=O)(Nc1ccc2c(c1)OCCO2)c1ccc(F)c(F)c1	20	-6	15	0	-18	11
Oc1c(N=Nc2ccccn2)ccc2ccccc12	80*	/	/	20	13	-10
Cc1nn(-c2ccccc2)c(C)c1/C=N/NC(=O)c1cc(-c2ccccc2)n[nH]1	11	/	/	2	64*	-21
O=C(C[C@H]1C[C@H](C(=O)N2CCCCC2)[C@@]2(CCc3ccccc3)c3[nH]c4ccc(Cl)cc4c3CCN2C1=O)NCc1cccc(C(F)(F)F)c1	53*	1	7	16	43	-29
COC(=O)c1cn[nH]c1NC(=S)Nc1ccc(C)cc1Cl	66*	/	/	73*	20	7
O=C(C1CCCC1)N1CC2(C1)[C@@H](c1ccccc1)[C@@H](CO)N2CCC(F)(F)F	/	2	-5	/	/	/
CC(C)c1nnc(NC(=O)c2nc(S(=O)(=O)Cc3ccc(F)cc3)ncc2Cl)s1	99*	/	-9	29	89*	-101*
c1ccc(-c2cn3c4c(sc3n2)CCCC4)cc1	89*	54*	74*	72*	-28	-58*
COc1ccc(NC(=O)CSc2nnc(-c3cccs3)n2-c2ccccc2)cc1	54*	/	/	-27	13	-3
CCc1ccc(C(=O)CN(C#N)c2nc(C)cc(C)n2)cc1	62*	/	-6	7	17	-6
Cn1c(C(=O)O)c(CC(=O)Nc2ccc3c(c2)OCCO3)c2ccccc21	92*	/	/	77*	7	0
O=C(NC1CCC1)[C@@H]1[C@@H](CO)[C@@H]2Cn3c(ccc(-c4ccccc4)c3=O)[C@H]1N2CC1CC1	/	3	-2	/	/	/
CO[C@H]1CN(C)C(=O)c2cc(NC(=O)NC(C)C)ccc2OC[C@@H](C)N(Cc2ccc(-c3ccccn3)cc2)C[C@@H]1C	/	11	10	/	/	/
COc1ccc(-c2cc(=O)c3cc(O)ccc3o2)cc1	-31	-94	-24	-86	-51	1
CN1CCN(C(=O)c2ccc3c(c2)N(C)C(=O)/C(=C/c2cccc(Cl)c2)S3)CC1	14	16	5	10	2	11
C[C@H](CO)N1C[C@H](C)[C@H](CN(C)Cc2cccc(F)c2)Oc2ncc(C3=CCCC3)cc2C1=O	/	18	-3	/	/	/
Cc1nnnn1/C(=C\c1ccccc1)C(=O)OCC(=O)NC1CCCCC1	57*	9	34	24	5	-19
SMILES	TWEAK-Fn14 inh	EWS-Fli block	LGR2 antag	TROY NFkB inh	CF NFkB inh	KKLEB tox
O=C(C[C@@H]1CC[C@@H]2[C@H](COC[C@H](O)CN2Cc2ccncc2)O1)NCc1ccccc1Cl	/	/	-5	/	/	/
NC(=O)COc1ccccc1C1=NO[C@@](CC(=O)O)(C(=O)Nc2ccc3c(c2)OCCO3)C1	-1	-2	14	7	-6	-3
Cc1noc(C)c1NC(=O)Nc1ccc2c(c1)C(=O)N([C@@H](C)CO)C[C@@H](C)[C@H](CN(C)C(=O)Nc1ccccc1)OCCCC[C@H](C)O2	/	-6	15	/	/	/
CC(C)OC(=O)c1sc2nc(-c3ccccc3)ccc2c1N	91*	-7	-63	80*	8	-33
Cc1cc(N2CCCCC2)n2ncc(-c3ccc(Cl)cc3)c2n1	74*	/	/	70*	13	-18
COc1cccc(/C=C/C(=O)N2CCN(S(=O)(=O)c3ccccc3)CC2)c1OC	73*	-3	-4	-18	7	-3
O=C(/C=C/c1cccc([N+](=O)[O-])c1)c1ccco1	31	58*	-15	12	3	-6
COc1cccc(/C=N/Nc2snc(SC)c2C#N)c1O	75*	-15	20	42	14	-10
CN1C2CCC1/C(=C\c1ccccc1)C(=O)/C2=C\c1ccccc1	56*	/	/	-7	-70	9
Cc1ccc(C)c(S(=O)(=O)Nc2cc(SCC(=O)O)c(O)c3ccccc23)c1	94*	/	/	59*	81*	-54*
c1ccc(-c2noc(-c3ccc4c(c3)OCO4)n2)cc1	45	?	23	13	-10	-2
Cc1nnc(C)n1/N=C/c1ccc2c(c1)OCCO2	1	/	/	-5	-22	6
C[C@@H]1CN([C@H](C)CO)C(=O)c2cc(NC(=O)Cc3ccccc3)ccc2O[C@@H](C)CCCCO[C@@H]1CN(C)Cc1ccc(C(F)(F)F)cc1	/	-3	23	/	/	/
C=CCN1C(=O)[C@@]2(O[C@@H](CCO)[C@H]([Si](C)(C)c3ccc(OC)cc3)[C@H]2C)c2cc(N3CCCCC3=O)ccc21	/	-5	/	/	/	/
CC(=O)Nc1cccc(C(=O)/C=C/c2ccc(F)cc2)c1	72*	37	7	-19	27	-4
CC1=NCC(C)c2ccccc21 (stereo not given)	8	-5	6	3	0	-1
O=C(NCCCN1CCOCC1)[C@@H]1N[C@@H]2c3ccc(C4=CCCCC4)c(=O)n3C[C@@H]2[C@H]1CO	/	2	5	/	/	/
C=CC(=O)N1C/C(=C/c2ccccc2)C(=O)/C(=C\c2ccccc2)C1	105*	72*	100*	73*	81*	-42
CCn1c2ccccc2c2nc3cc(C(=O)O)ccc3nc21	34	-20	-11	-44	24	-63*
CC(=O)c1cccc(N=c2scc(-c3ccc(S(=O)(=O)N4CCOCC4)cc3)n2CCO)c1	54*	16	2	19	9	-10
O=C(N/N=C/c1cn(-c2ccccc2)nc1-c1ccc(F)cc1)c1ccc(Br)o1	53*	/	/	13	-20	-2
